The text below walks through data of PubChem BioAssay (NCATS).

One assay deals with MKL-1. In words: qHTS assay to identify novel small-molecules to repurpose for Merkel cell carcinoma treatment (AID 1296009). Note: nearly all actives have a fitted effect of over 60% in size. Note: potency is the fitted concentration of half-maximal effect. The note with it: MCC and control cell lines, CellTiter-Glo viability, 72 h; series mostly up to 46 µM. In outline:
(§1)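 Cell viability, measured as CellTiter-Glo luminescence, was normalized between DMSO and no-cell wells. The cells had been exposed to 8- or 11-point compound dilutions for 72 hr at 37 degree celsius.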
(Quantitative high-throughput screening tests each substance at several concentrations.)

For the next assay, the system named is MKL-2. The description is as above. The note with it: MCC and control cell lines, CellTiter-Glo viability, 72 h; series mostly up to 46 µM. In outline:
as §1
On the technique in general: In ATP-based viability assays light output follows the ATP content of the culture.

The subject of another assay is UISO. The description is as above. The note with it: MCC and control cell lines, CellTiter-Glo viability, 72 h; series mostly up to 46 µM. In outline: as §1
Another assay relates to WaGa. The description is as above. Particulars: MCC and control cell lines, CellTiter-Glo viability, 72 h; series mostly up to 46 µM. In outline: as §1
A further assay concerns NIH3T3. Described as above. The note with it: MCC and control cell lines, CellTiter-Glo viability, 72 h; series mostly up to 44.8 µM. In outline:
as §1

For the next assay, the system named is C33A. Description: Primary qHTS to identify gynecologic anti-cancer compounds using libraries of approved drugs and bioactive compounds (AID 1345084). Note: nearly all actives have a fitted effect of over 55% in size. The note with it: Gynecologic cancer cell panel viability, ATPlite luminescence, 48 h; series mostly up to 57.5 µM. In outline:
(§2)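 Cells, 1,000 per well, were allowed to settle for 16 h at 37 C before compound addition. Five concentrations were tested for 48 h, and viability was read by ATPlite luminescence after 15 min at room temperature.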

Another assay deals with CAOV3. The assay is described as above. The note with it: Gynecologic cancer cell panel viability, ATPlite luminescence, 48 h; series mostly up to 57.5 µM. In outline: as §2
A further assay relates to JEG-3. The assay is described as above. The note with it: Gynecologic cancer cell panel viability, ATPlite luminescence, 48 h; series mostly up to 57.5 µM. In outline: as §2
Another assay deals with OV90. The description is as above. Particulars: Gynecologic cancer cell panel viability, ATPlite luminescence, 48 h; series mostly up to 57.5 µM. In outline:
as §2

Another assay concerns CASKI. The description is as above. The note with it: Gynecologic cancer cell panel viability, ATPlite luminescence, 48 h; series mostly up to 57.5 µM. In outline:
as §2

The next assay relates to Es-2. Described as above. Particulars: Gynecologic cancer cell panel viability, ATPlite luminescence, 48 h; series mostly up to 57.5 µM. In outline:
as §2

In the next assay the test system is HeLa. The assay is described as above. Particulars: Gynecologic cancer cell panel viability, ATPlite luminescence, 48 h; series mostly up to 57.5 µM. In outline: as §2
Another assay concerns Hek293T. The description is as above. Particulars: Gynecologic cancer cell panel viability, ATPlite luminescence, 48 h, control line for the selectivity index; series mostly up to 57.5 µM. In outline:
as §2

Another assay relates to PA-1. The description is as above. The note with it: Gynecologic cancer cell panel viability, ATPlite luminescence, 48 h; series mostly up to 57.5 µM. In outline:
as §2

The next assay deals with SKOV3. The assay is described as above. Particulars: Gynecologic cancer cell panel viability, ATPlite luminescence, 48 h; series mostly up to 57.5 µM. In outline:
as §2

For the next assay, the system named is Tov-21-G. Described as above. Particulars: Gynecologic cancer cell panel viability, ATPlite luminescence, 48 h; series mostly up to 57.5 µM. In outline: as §2
The next assay deals with Tov112D. The description is as above. Particulars: Gynecologic cancer cell panel viability, ATPlite luminescence, 48 h; series mostly up to 57.5 µM. In outline: as §2
The nature of assay [1]: Drug repurposing screens with cells derived from glioblastoma tumor samples (AID 1345199). Note: nearly all actives have a fitted effect of over 40% in size. The note with it: GBM patient neurospheres viability, ATP luminescence, 48 h. In outline:
(§3)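 Primary testing used CD133+ neurospheres from four GBM patients, seven concentrations, 48 h exposure and ATP-based viability; confirmation added three slower-growing patient lines.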

A further assay relates to astro. Described as above. Particulars: viability, ATP luminescence, 48 h; series mostly up to 45.9 µM. In outline:
as §3

Results filed as inconclusive are left out. A number with no mark means an inactive call. The source made the active and inactive calls. Calls come from the whole dose curve; as a rule, active = well fitted curve in the direction sought with a large enough effect; inconclusive = small, poorly fitted or top-dose-only effect, or another doubt; inactive = no such curve, though single readings can be large; an effect the other way counts as inactive or inconclusive.
% is set by controls: 0 for no effect and ±100 for the full control effect.

On to `COc1cc2c(cc1OC)[C@@H]1Cc3ccc(OC)c(OC)c3CN1CC2`, for which the Potency entry in the assay with MKL-1 and in the assay with UISO was “inactive” throughout. Also, the Potency in the assay on MKL-2 was 18.7 µM (active).
As to `CC(C)[C@H](O)C(=O)N[C@@H](C)C(=O)N[C@@H]1C(=O)N(C)CCc2ccccc21`, the Potency entry with MKL-1, with MKL-2, with UISO and in the assay on WaGa was “inactive” each time.
`Cc1cc2c(cc1C1(c3ccc(C(=O)O)cn3)CC1)C(C)(C)CCC2(C)C`: the Potency entry in the assay on MKL-1, with MKL-2, with NIH3T3, with UISO, in the assay with WaGa and in the assay on C33A was “inactive” in each case. The Potency entry in the assay with CAOV3, in the assay with JEG-3 and in the assay on OV90 was “inactive” each time.
With `CN[C@@H](C)[C@H]1[C@H](O)C[C@@]2(C)[C@@H]3CC[C@H]4C(C)(C)[C@@H](NC)CC[C@@]45C[C@@]35CC[C@]12C`, the Potency result with MKL-1, in the assay with MKL-2, in the assay with NIH3T3, with UISO and with WaGa was “inactive” in each case. Besides, the activity change, negative = cytotoxicity in the assay with C33A is 14.9% [at 11.6 µM]; in the assay with CASKI it was 1.7% [at 11.6 µM]; with Es-2, -1.65% [at 11.6 µM]; in the assay with HeLa it was 13.6% [at 11.6 µM]; with Hek293T, -11.4% [at 11.6 µM]; in the assay with JEG-3, 6.85% [at 11.6 µM]. The activity change, negative = cytotoxicity is -14% [at 11.6 µM] with PA-1, 0% [at 11.6 µM] in the assay with SKOV3, -6.08% [at 11.6 µM] with Tov-21-G and -2.44% [at 11.6 µM] in the assay on Tov112D.
Consider `CS(=O)(=O)c1ccc(C2=C(c3ccccc3)C(=O)OC2)cc1`, for which the Potency entry in the assay on MKL-1, in the assay with MKL-2, in the assay with NIH3T3, with UISO, in the assay on WaGa and with C33A was “inactive” throughout. For the same compound, the Potency result in the assay with CASKI, with Es-2, in the assay on HeLa, in the assay with Hek293T, in the assay on JEG-3 and in the assay on OV90 was “inactive” each time. For the same compound, the Potency entry in the assay with PA-1, in the assay on Tov-21-G, with Tov112D and in the assay with astro was “inactive” throughout. Further, the activity, negative = cell killing in assay [1] (at 45.9 µM (top of the series), tumour line B) is -11.3%; in assay [1] (at 46.1 µM (top of the series), tumour line C), -14.3%.
As to `CCN1CCN(c2ccc(Nc3cc(N(C)C(=O)Nc4c(Cl)c(OC)cc(OC)c4Cl)ncn3)cc2)CC1`, the Potency entry with MKL-1, in the assay with MKL-2, in the assay with NIH3T3, in the assay on WaGa, in the assay on C33A and with CAOV3 was “inactive” in each case. In addition, the Potency result with CASKI, in the assay with Es-2, in the assay with Hek293T, with JEG-3, with OV90 and with PA-1 was “inactive” in each case. Also, in the assay with Tov112D, the Potency result is “inactive”.
For `O=C1C(CCC(O)c2ccc(F)cc2)C(c2ccc(O)cc2)N1c1ccc(F)cc1` (configuration not stated), the Potency result in the assay on MKL-1, in the assay with MKL-2, in the assay on UISO and in the assay on WaGa was “inactive” throughout.
As for `O=c1cc(-c2ccc(O)c(O)c2)oc2cc(O)cc(O)c12`, the Potency entry in the assay with MKL-1, with MKL-2 and in the assay with UISO was “inactive” in each case.
On to `O=C1CN2Cc3c(ccc(Cl)c3Cl)N=C2N1`, for which the Potency result with MKL-1, in the assay with MKL-2, with UISO and with WaGa was “inactive” throughout.
On to `NC(=O)c1ccc(N(C(N)=O)c2c(F)cccc2F)nc1-c1ccc(F)cc1F`, for which the Potency result in the assay on MKL-1, with MKL-2, in the assay on NIH3T3, in the assay with UISO, in the assay with WaGa and in the assay with C33A was “inactive” each time. Further, the Potency entry in the assay on CASKI, in the assay on Es-2, with HeLa, in the assay on Hek293T, in the assay on JEG-3 and with OV90 was “inactive” in each case. Also, the Potency entry with PA-1, with SKOV3, in the assay on Tov-21-G and with Tov112D was “inactive” each time.
Take `COC(=O)[C@H](c1ccccc1Cl)N1CCc2sccc2C1`: the Potency entry in the assay on MKL-1, in the assay on MKL-2, in the assay with UISO and with WaGa was “inactive” in each case.
Consider `Cc1ccc(S(=O)(=O)Nc2nc3ccccc3nc2Nc2ccc3nsnc3c2)cc1`, for which the Potency with MKL-1 is 1.82 µM (active); with UISO, 5.12 µM (active). Also, the Potency result in the assay with MKL-2 was “inactive”.
`CNC(=O)[C@H](Cc1ccccc1)NC(=O)[C@H](CC(C)C)[C@H](CSc1cccs1)C(=O)NO`: the Potency result with MKL-1, in the assay with MKL-2 and with UISO was “inactive” each time.
On to `COc1ccc2ccc(=O)oc2c1CC=C(C)C`, for which the Potency in the assay on MKL-1 was 10.5 µM (active); with MKL-2, 11.8 µM (active); in the assay with WaGa, 5.26 µM (active). For the same compound, the Potency result in the assay on UISO was “inactive”.
For `COc1ccc(CCC(=O)Nc2nc3ccc(Cl)cc3s2)cc1OC`, the Potency entry in the assay on MKL-1, in the assay on MKL-2, in the assay with NIH3T3, with UISO, with WaGa and in the assay with C33A was “inactive” each time. Further, the Potency entry with CASKI, in the assay with Es-2, with HeLa, with Hek293T, in the assay on JEG-3 and in the assay on OV90 was “inactive” in each case. The Potency entry in the assay with PA-1, with SKOV3, in the assay on Tov-21-G and in the assay on Tov112D was “inactive” in each case.
As to `O=C(c1ccc(C(=O)N2CCC(N3CCCC3)CC2)c(Nc2ccccc2)c1)N1CCC(N2CCCC2)CC1`, the Potency entry in the assay with MKL-1, in the assay on MKL-2, in the assay with NIH3T3, in the assay on UISO, in the assay with WaGa and with C33A was “inactive” in each case. Besides, the Potency result with CASKI, in the assay on Es-2, in the assay with HeLa, in the assay with Hek293T, in the assay with JEG-3 and in the assay on OV90 was “inactive” throughout. In addition, the Potency result with PA-1, in the assay with SKOV3, with Tov-21-G and in the assay with Tov112D was “inactive” in each case.
Regarding `O=C(O)C1=CO[C@@H](O[C@@H]2O[C@H](CO)[C@H](O)[C@H](O)[C@H]2O)[C@@H]2C(CO)=CC[C@H]12`, the Potency result in the assay with MKL-1, with MKL-2, in the assay on UISO and in the assay with WaGa was “inactive” in each case.
For the compound `O=C(Nc1cccc(Cl)c1)Nc1ncc(CCNc2ncnc3ccsc23)s1`, in the assay on MKL-1, the Potency was 0.296 µM (active). Further, the Potency result with MKL-2 and in the assay with UISO was “inactive” each time.
